# The supplement of paper PMC11732987, “Enantioselective OTUD7B fragment discovery through chemoproteomics screening and high-throughput optimisation” (Communications Chemistry, 2025)
# A number with no mark means an inactive call.
# Biological target: COPS5 (UniProt Q92905)
# Experiment: log2 ratio of Biotin-Ahx-Ub-VS probe labelling (fragment/DMSO); higher = less target engagement (more negative = stronger competition), active = hit call of the paper (q ≤ 0.05, log2 ratio ≤ -1)
# Details: compound concentration: 200 uM; treatment time: 3 h
# Method: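 Competitive ABPP in HEK293T cell lysate. Lysates were treated with each chloroacetamide fragment at 200 µM for 3 h, then with Biotin-Ahx-Ub-VS (0.5 µM, 1 h), NeutrAvidin-enriched and analysed by diaPASEF LC-MS/MS. Protein LFQ was median-normalised; average log2 ratio is fragment/DMSO from an unpaired t-test (n=3 treated, n=44 DMSO). Hits: q ≤ 0.05, log2 ratio ≤ -1, unique peptides ≥ 2.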
# Chain of COPS5 (Q92905 whole entry, looked up, the tested form may be a part): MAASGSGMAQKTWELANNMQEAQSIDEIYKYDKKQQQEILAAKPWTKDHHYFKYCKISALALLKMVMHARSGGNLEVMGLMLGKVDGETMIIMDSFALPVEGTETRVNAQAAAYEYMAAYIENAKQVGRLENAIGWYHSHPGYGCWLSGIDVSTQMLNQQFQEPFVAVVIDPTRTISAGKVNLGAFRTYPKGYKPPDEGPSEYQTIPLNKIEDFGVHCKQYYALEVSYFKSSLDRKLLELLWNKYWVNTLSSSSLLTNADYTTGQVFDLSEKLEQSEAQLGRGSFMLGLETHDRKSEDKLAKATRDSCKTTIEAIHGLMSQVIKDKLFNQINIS
row,SMILES,log2 ratio of Biotin-Ahx-Ub-VS probe labelling
1,O=C(CCl)NCc1ccc(N2CCOCC2)nc1,0.0899
2,Cc1nc(CNC(=O)CCl)c2ccccn12.Cl,-0.109
3,O=C(CCl)N1c2ccccc2NC(=O)C12CCCC2,0.325
4,O=C(CCl)N1CCOC2(CCC2)C1,0.247
5,CS(=O)(=O)c1ccc(CNC(=O)CCl)cc1,0.0587
6,CC1CCc2onc(CNC(=O)CCl)c2C1 (stereo not given),0.0922
7,COCC1C=CCCN1C(=O)CCl (stereo not given),-0.00365
8,Cc1nc(CN2CCN(C(=O)CCl)CC2)cs1,-0.305
9,O=C(CCl)NCc1cccc(N2CCCC2=O)c1,-0.0124
10,COc1ccc(C2CCCN2C(=O)CCl)c(OC)c1 (stereo not given),-0.524
11,O=C(CCl)NCC(=O)N1CCCC1,-0.0202
12,O=C(CCl)N1CCc2nc[nH]c2C1c1ccc(Cl)cc1 (stereo not given),-0.139
13,COc1ccccc1C(C)NC(=O)CCl (stereo not given),0.247
14,N#Cc1ccc(Cl)cc1NC(=O)CCl,0.289
15,O=C(CCl)N1CCN(C(=O)Nc2ccccc2)CC1,-0.0124
16,NC(=O)C1CCCCN1C(=O)CCl (stereo not given),0.234
17,C[C@H]1CN(C(=O)CCl)CCN1C(=O)c1cnn(C)c1.Cl,-0.0598
18,O=C(CCl)N1CCN(C(=O)N2CCCCC2)CC1,-0.16
19,Cc1ccccc1C1(CNC(=O)CCl)CCOCC1,0.211
20,Cn1cc(CN(Cc2ccc(Cl)cc2)C(=O)CCl)cn1,-0.179

row,SMILES,log2 ratio of Biotin-Ahx-Ub-VS probe labelling
1,C#Cc1cccc(NC(=O)CCl)c1,-0.274
2,Cc1n[nH]c2c1CN(C(=O)CCl)CC2,0.184
3,O=C(CCl)Nc1cc2c(cc1Cl)OCCO2,0.135
4,O=C(CCl)Nc1ccccc1C(F)(F)F,0.00522
5,Cl.O=C(CCl)N1CCCC(c2ncc[nH]2)C1 (stereo not given),0.0747
6,Cc1cc(CC(C)NC(=O)CCl)n[nH]1 (stereo not given),0.0799
7,CCc1c[nH]c(CNC(=O)CCl)n1.Cl,-0.182
8,Cc1ccccc1CN(C)C(=O)CCl,0.0682
9,COc1ccc(CN(C)C(=O)CCl)cc1,-0.0998
10,O=C(CCl)N1CCOC(c2cccc(F)c2)C1 (stereo not given),-0.0425
11,O=C(CCl)Nc1cc(Cl)ccc1-n1cncn1,-0.332
12,CC(NC(=O)CCl)c1ccc2[nH]ncc2c1 (stereo not given),-0.00941
13,O=C(CCl)N1CCCC1c1ccsc1 (stereo not given),-0.0486
14,CC1(NC(=O)CCl)CCS(=O)(=O)C1 (stereo not given),0.0148
15,CC(O)CC1CCN(C(=O)CCl)CC1 (stereo not given),-0.25
16,O=C(CCl)Nc1ccc(Cl)c(F)c1,0.155
17,CC1Cc2ccccc2N1C(=O)CCl (stereo not given),0.169
18,O=C(CCl)N[C@H]1CC[C@@H](CO)CC1,0.0798
19,O=C(CCl)NCCc1cccc2ccccc12,-0.0396
20,COc1ccc(Cl)cc1NC(=O)CCl,-0.0284
